HIF-2a block: inhibitors of HIF-2a; 786-0 RCC cells HIF-2a reporter, luciferase luminescence, overnight; inhibition, % at 18.8 µM; 360,000 tested, 0.72% active; AID 624352;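 active = inhibition of the luminescence signal of 40% or more relative to plate controls, in a single-dose primary screen at 18.75 µM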
Mdm2 MdmX PPI: disrupts the human Mdm2-MdmX interaction; SaOS-2 split-luciferase Mdm2/MdmX complementation, luminescence; inhibition, % at 8 µM; 330,000 tested, 3% active;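 active = inhibition of at least 50% at 8 µM in the primary screen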
Target sequence (O15151 whole entry, looked up): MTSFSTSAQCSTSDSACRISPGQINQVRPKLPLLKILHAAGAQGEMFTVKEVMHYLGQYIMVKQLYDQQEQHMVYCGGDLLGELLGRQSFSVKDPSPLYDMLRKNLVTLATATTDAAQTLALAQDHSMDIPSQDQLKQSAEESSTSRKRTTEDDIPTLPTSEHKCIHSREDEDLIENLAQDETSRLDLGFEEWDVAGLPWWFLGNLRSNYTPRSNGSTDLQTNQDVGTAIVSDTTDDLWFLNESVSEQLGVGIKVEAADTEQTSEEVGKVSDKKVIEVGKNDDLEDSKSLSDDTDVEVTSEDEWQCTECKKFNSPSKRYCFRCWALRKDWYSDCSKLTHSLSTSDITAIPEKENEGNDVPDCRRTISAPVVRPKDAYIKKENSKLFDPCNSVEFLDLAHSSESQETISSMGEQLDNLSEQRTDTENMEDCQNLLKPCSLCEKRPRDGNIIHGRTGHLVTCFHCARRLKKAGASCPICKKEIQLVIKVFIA
Target sequence (Q00987 whole entry, looked up): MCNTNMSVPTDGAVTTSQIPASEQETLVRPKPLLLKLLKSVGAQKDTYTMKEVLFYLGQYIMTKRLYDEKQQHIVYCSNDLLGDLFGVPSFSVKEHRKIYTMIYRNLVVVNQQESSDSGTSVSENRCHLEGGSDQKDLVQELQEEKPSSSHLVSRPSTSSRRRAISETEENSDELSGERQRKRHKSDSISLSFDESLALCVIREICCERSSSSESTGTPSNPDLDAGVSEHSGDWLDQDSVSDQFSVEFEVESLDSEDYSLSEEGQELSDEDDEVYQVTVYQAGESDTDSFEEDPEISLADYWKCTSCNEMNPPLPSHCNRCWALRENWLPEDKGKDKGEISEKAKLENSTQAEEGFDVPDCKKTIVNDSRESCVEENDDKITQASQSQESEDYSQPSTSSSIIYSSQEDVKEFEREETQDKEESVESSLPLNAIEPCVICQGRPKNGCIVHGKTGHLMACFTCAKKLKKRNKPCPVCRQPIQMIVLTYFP
CF NFkB inh: blocks PAF-induced NF-kB reporter in cystic fibrosis cells; AID 588850; 360,000 tested, 0.86% active; inhibition, % at 5 µM; KKLEB NF-kB-GFP reporter, GFP fluorescence overnight;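 active = at least 50% inhibition at 5 µM, scaled per plate between neutral and stimulator controls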;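 note: PAF is a Pseudomonas aeruginosa culture filtrate used as stimulus; plate controls were PAF-stimulated DMSO wells for no effect and unstimulated DMSO wells for full effect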
ABHD5-PLIN5 inh: inhibitors of human ABHD5-perilipin-5 interaction; Split G. princeps luciferase complementation, luminescence, 4 h; inhibition, % at 4 µM; 360,000 tested, 0.78% active; AID 602281;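 active = inhibition above the mean inhibition across every tested compound plus 3 SD, cut at about 22% in these data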;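 note: 0% = DMSO only wells and the 100% control is not disclosed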
KKLEB tox: CF airway cell cytotoxicity counter-screen; KKLEB CF airway cells viability, ATPlite luminescence, overnight; active compounds read low; cells stimulated with P. aeruginosa culture filtrate; activity change (cytotoxicity), % at 5 µM; 360,000 tested, 0.36% active;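 active = corrected activity change at or below -50% at 5 µM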
Peg3 prom inh: Peg3 promoter activity inhibition | HeLa PEG-Prom luciferase reporter, luminescence, overnight | inhibition, % at 20 µM | 360,000 tested, 1.7% active | AID 588405;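 active = inhibition of at least 50% at 20 µM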
Mdm2 MdmX conf: human Mdm2/MdmX binding inhibition, confirmed; shares compounds with Mdm2 MdmX PPI; luminescent assay; inhibition, % at 8 µM; 10,000 tested, 55% active; AID 489028; in the data active = inhibition above about 40%
Full FLuc ctr: inhibits full-length luciferase, flagging false Mdm2/MdmX hits; shares compounds with Mdm2 MdmX PPI; SaOS-2 full-length luciferase counterscreen, luminescence; inhibition, % at 8 µM; 6,200 tested, 77% active; AID 504607;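 active = mean inhibition at 8 µM reaching about 37%, which flags the compound as non-specific, limit read from the data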;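 note: p53-null SaOS-2 cells with luciferase driven by a doxycycline-inducible promoter; compound on cells about two nights before reading with doxycycline added after day one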
The depositor's hits bear a star; . = no result shown. Shown are actives, neighbours in structure and some others; about 4.6% of the full set was active somewhere.

SMILES	HIF-2a block	Mdm2 MdmX PPI	CF NFkB inh	ABHD5-PLIN5 inh	KKLEB tox	Peg3 prom inh	Mdm2 MdmX conf	others
Cc1cc(/C(N)=N/OC(=O)Nc2ccc(Cl)cc2)no1	-167	7	11	-3	-2	-188	.
CCC1C(=O)N=C(SCC(=O)Nc2nc3ccccc3s2)NC1=O (configuration not stated)	-7	72*	-4	-1	12	-12	18
CCn1c(=O)c2sccc2n(Cc2cc(C(=O)OC)ccc2OC)c1=O	20	51*	-22	1	-2	-6	8
COc1ccc(NC(=O)Nc2ccccc2OC)cc1	-320	-27	5	6	6	-195	.
CC(C)(C)N(Cc1ccccc1)C(=O)COC(=O)c1ccc([N+](=O)[O-])o1	-1	-3	2	1	10	8	.
O=C(/C=C/c1ccccc1)NC(NC(=S)Nc1ccc(Cl)cc1)C(Cl)(Cl)Cl (configuration not stated)	16	60*	2	-23	-2	38	62*	Full FLuc ctr=24
COc1ccc(/C=C2/SC(=O)N(CCC(=O)Nc3ccc(C)cc3)C2=O)cc1OC	.	30	.	.	.	.	.
COc1ccccc1CN(C)C[C@@H]1OCc2cnnn2CCCC(=O)N([C@H](C)CO)C[C@H]1C	7	.	14	-9	3	-1	.
Fc1ccc(CSc2ncnc3scc(-c4ccccc4)c23)cc1	27	11	43	-12	-9	20	.
NC(=O)CC1(c2ccccc2)CCCCC1	10	.	-7	0	8	-1	.
Cc1ccc(-c2nnn3c2nc(NCCc2ccc(S(N)(=O)=O)cc2)c2ccccc23)cc1	-15	48	-18	-7	-2	18	.
COc1cccc(C(=O)C2CCCN(Cc3cn(CC(N)=O)c4ccccc34)C2)c1 (configuration not stated)	1	3	-9	1	0	-4	.
O=c1[nH]c(C2CCCN(S(=O)(=O)c3ccccc3)C2)nc2c1nnn2Cc1ccc2c(c1)OCCO2 (configuration not stated)	30	16	12	-9	-2	34	.
COc1ccc(-c2csc(NC(=S)NC(=O)/C=C/c3ccccc3)n2)cc1Br	.	55*	.	.	.	.	4
Cc1noc(C)c1NC(=O)Nc1ccc2c(c1)C(=O)N([C@H](C)CO)C[C@@H](C)[C@@H](CN(C)S(=O)(=O)c1cn(C)cn1)OCCCC[C@H](C)O2	5	.	-7	9	2	5	.
FC(F)(F)c1nc2ccccc2n2c(-c3ccc(Cl)cc3Cl)nnc12	22	47	16	2	-4	30	.
NCC(c1ccccc1)c1c[nH]c2ccccc12 (configuration not stated)	2	2	0	8	-10	-4	.
NC(=O)c1cc([N+](=O)[O-])ccc1NCC1CCCCC1	-147	7	-26	-1	4	-121	.
Cc1ccc(-c2cc(C(=O)N3CCN(c4ccccc4O)CC3)c3ccccc3n2)o1	-134	5	9	9	-17	-130	.
N#CC1=C(N)Oc2cc(N)ccc2C1c1cc(Br)cs1 (configuration not stated)	18	58*	17	15	-7	38	29
Cc1nn(-c2ccc(F)cc2)c(Cl)c1/C=C1\C(=O)Nc2ccccc21	-37	59*	12	-5	-2	26	62*	Full FLuc ctr=68*
O=C(CSc1nc(Nc2ccccc2)nc(N2CCOCC2)n1)Nc1ccccc1Cl	24	75*	3	-5	-3	19	25
Cc1nn(Cc2ccccc2Cl)c(C)c1C(=O)Nc1nnc(C2CC2)s1	-43	79*	-14	0	3	-19	7
O=c1[nH]c(/C=C/c2ccc(Br)cc2)nc2c1cnn2-c1ccccc1	.	83*	.	.	.	.	21
COc1ccc(-c2cc(C(F)(F)F)c(C#N)c(SCC(=O)O)n2)cc1	16	6	-12	3	13	27	.
SMILES	HIF-2a block	Mdm2 MdmX PPI	CF NFkB inh	ABHD5-PLIN5 inh	KKLEB tox	Peg3 prom inh	Mdm2 MdmX conf	others
COc1cc(NC(=O)c2ccccc2Cl)c2ncccc2c1	-25	57*	18	-3	2	8	50*	Full FLuc ctr=52*
CCCCN(C)C(=O)c1sc(=O)n(Cc2ccccc2C#N)c1C	0	.	-8	1	10	-4	.
CCOc1ccc2nc(NC(=O)/C=C/c3ccc4c(c3)OCO4)sc2c1	11	35	-15	-3	12	7	.
CC(C)OC(=O)c1sc2nc(-c3ccccc3)ccc2c1N	-91	52*	8	-6	-33	-87	45*	Full FLuc ctr=180*
Cc1cc(C)nc(SCC(=O)Nc2ncc(Cc3ccc(Cl)c(Cl)c3)s2)n1	13	52*	13	7	-8	41	13
COc1cc(F)ccc1-c1csc(C(O)c2ccc(F)cc2)n1 (configuration not stated)	-30	.	-21	2	-8	-28	.
NS(=O)(=O)c1ccc(N2C(=O)C3CC=CCC3C2=O)cc1 (configuration not stated)	11	13	16	3	1	10	.
COc1ccc2c(c1)C(=O)C(=O)N2CC1COc2ccccc2O1 (configuration not stated)	-3	54*	18	19	-3	-15	25
COc1ccc2c(Cn3cnc4cc([N+](=O)[O-])ccc4c3=O)cc(=O)oc2c1	27	60*	22	-7	-5	37	73*	Full FLuc ctr=20
CCCCOC(=O)Cn1c(=O)n(CC(=O)OCCCC)c2ccccc21	17	-8	10	-5	-5	1	.
Cc1ccccc1C(=O)c1cccn1CC(=O)NCCN1CCN(c2cccc(C)c2C)CC1	17	79*	-2	11	5	-7	48*	Full FLuc ctr=59*
COc1ccccc1C(CCNCc1ccc(N(C)C)cc1)c1ccc(OC(C)C)cc1 (configuration not stated)	2	97*	0	1	-1	107*	58*	Full FLuc ctr=57*
CC(C)C[C@H](NC(=O)N1c2ccccc2NC(=O)[C@@H]1C(C)C)C(=O)N[C@@H](Cc1ccccc1)C(=O)O	9	13	-7	-1	2	9	.
Cc1c(OCC(=O)NCCCN2CCOCC2)ccc2c1oc(=O)c1ccccc12	-13	10	-41	11	-1	0	.
CCOc1ccc(S(=O)(=O)NCc2ccccn2)cc1NC(=O)c1ccccc1	0	58*	38	-2	-16	0	75*	Full FLuc ctr=57*
O=C(Nc1ccc(S(=O)(=O)N2CCOCC2)cc1)c1ccc(Cl)c([N+](=O)[O-])c1	10	.	8	10	-10	7	.
c1ccc(C2=Nn3c(nnc3-c3cc(-c4ccccc4)n[nH]3)SC2)cc1	-149	79*	-57	5	-5	-106	21
